Among the data in PubChem BioAssay (NCI) are growth values, retold here.

Some test systems named below: SN12C renal; UO-31 renal; ACHN renal; CAKI-1 renal; A498 renal; MOLT-4 leukemia; CCRF-CEM leukemia; TK-10 renal.
Holding throughout (experiment): NCI-60 one-dose screen, 48 h (100 = growth as untreated, 0 = no growth, -100 = all killed)
What all share (conditions): 10 µM unless noted

Values joined by “and” are separate entries in the source; they are usually repeats but may differ in a detail not shown here. Equal values may be shown once. About 83,000 compounds went through this panel and 20% of them were active in at least one assay; those are over-represented in the sample as a whole.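 Method: cells in 96-well plates; compound added at one concentration; 48 h incubation; percent growth measured; values under 10 scored active.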 Active and inactive are the calls of the source.

For `Nc1c(Br)cc(Br)cc1-c1n[nH]c(=O)[nH]c1=O`, the growth with SN12C renal was 109% (inactive); in the test on UO-31 renal, 74.3% (inactive); in the test on ACHN renal, 91.9% (inactive); in the test on CAKI-1 renal, 86.4% (inactive); in the test with A498 renal it was 91.7% (inactive); in the test with MOLT-4 leukemia, 65.8% (inactive).

With `N#Cc1ccc(C(F)(F)F)nc1N1CCC(C(=O)Nc2ccc(Cl)cc2)CC1`, the growth in the test with SN12C renal is 80.3% (inactive); in the test on UO-31 renal, 74% (inactive); in the test with ACHN renal, 68.7% (inactive); in the test on CAKI-1 renal it was 73.1% (inactive); with A498 renal, 64.2% (inactive); with CCRF-CEM leukemia, 82.5% (inactive). In addition, the growth with MOLT-4 leukemia was 41% (inactive).

As to `Oc1cccc(Nc2nc(-c3ccccn3)cs2)c1`, the growth in the test on SN12C renal was 97.8% (inactive); in the test on UO-31 renal it was 73.1% (inactive); with ACHN renal it was 102% (inactive); in the test on CAKI-1 renal, 111% (inactive); in the test on MOLT-4 leukemia, 85.2% (inactive).

For `O=c1[nH]c(-c2ccncc2)nc2sc3c(c12)CCCCCC3`, the growth was 77.9% (inactive) in the test with SN12C renal; 70.5% (inactive) in the test with UO-31 renal; 67.8% (inactive) with CAKI-1 renal; 70.1% (inactive) in the test with A498 renal; 98.1% (inactive) in the test on CCRF-CEM leukemia; 92.1% (inactive) in the test on MOLT-4 leukemia.

Turning to `Clc1nc(-c2ccccn2)nc2sc3c(c12)CCCCCC3`, the growth in the test with SN12C renal was 84.9% (inactive); in the test on UO-31 renal, 16.4% (inactive); with ACHN renal, -20.4% (active); with CAKI-1 renal, -65.2% (active); in the test on A498 renal, 118% (inactive); with CCRF-CEM leukemia it was 72.4% (inactive). For the same molecule, in the test with MOLT-4 leukemia, the growth was 67.7% (inactive).

For `COc1cc(CC2c3cc(OC)c(OC)cc3CCN2C)c(Oc2cc3c(cc2OC)-c2c(O)c(OC)cc4c2C(C3)N(C)CC4)cc1OC` (stereo unspecified), the growth in the test on TK-10 renal is -10.6% [100 µM] (active) and -93% [100 µM] (active).

With `Nc1ccccc1-c1n[nH]c(=O)[nH]c1=O`, the growth was 97.7% (inactive) with SN12C renal; 86.8% (inactive) in the test with UO-31 renal; 104% (inactive) with ACHN renal; 87.5% (inactive) in the test on CAKI-1 renal; 107% (inactive) with A498 renal; 106% (inactive) in the test on MOLT-4 leukemia.

Consider `CCCCOC(=O)C1CN2C(=NC1(C(F)(F)F)C(F)(F)F)Sc1ccccc12` (stereo unspecified), for which, in the test with TK-10 renal, the growth was 33.3% [100 µM] (inactive) and 71.4% [100 µM] (inactive).

As for `C=CCCCCCCCCC(=O)[O-].C=CCCCCCCCCC(=O)[O-].[Zn+2]`, the growth in the test with UO-31 renal was 80.7% (inactive).

Regarding `O=c1nc(NO)[nH]c(=O)n1Cc1ccc(F)cc1`, the growth in the test with SN12C renal was 107% (inactive); with UO-31 renal, 84.2% (inactive); with ACHN renal it was 101% (inactive); with CAKI-1 renal, 111% (inactive); in the test with A498 renal it was 128% (inactive); with CCRF-CEM leukemia, 105% (inactive). Moreover, in the test with MOLT-4 leukemia, the growth was 103% (inactive).

`CC(C)(C)[Si](C)(C)OC1[C@@H](COC(N)=O)O[C@@H](n2cnc3c(N)ncnc32)[C@H]1O[Si](C)(C)C(C)(C)C` (stereo partly specified): the growth in the test on SN12C renal is 102% (inactive); in the test on UO-31 renal it was 51.9% (inactive); in the test on ACHN renal it was 89.1% (inactive); with CAKI-1 renal it was 91.9% (inactive); in the test with A498 renal, 106% (inactive); in the test with CCRF-CEM leukemia, 50.3% (inactive). In the test with MOLT-4 leukemia, the growth is -40.1% (active).

As to `C#CCn1c2c(c3ccccc3c1=O)C(=O)c1ccccc1-2`, the growth with TK-10 renal was 17.2% [100 µM] (inactive) and -69.9% [100 µM] (active).

Consider `CN(C)CCNc1ccc(NCC[N+](C)(C)Cc2ccc([N+](=O)[O-])cc2)c2c1C(=O)c1ccccc1C2=O`, for which the growth with TK-10 renal is 36.4% [25 µM] (inactive) and 2.65% [25 µM] (active).

For `CC(C)(C)[Si](C)(C)OC1[C@@H](COC(=O)NC(=O)CCl)O[C@@H](n2cnc3c(N)ncnc32)[C@H]1O[Si](C)(C)C(C)(C)C` (stereo partly specified), the growth in the test on SN12C renal was -47.5% (active); with UO-31 renal, 20% (inactive); in the test on ACHN renal, 61.4% (inactive); in the test on CAKI-1 renal, 19.3% (inactive); with A498 renal, 105% (inactive); in the test with CCRF-CEM leukemia, -48.6% (active). Further, the growth in the test on MOLT-4 leukemia was -54.7% (active).

For the molecule `CC[Si](CC)(CC)OC1[C@@H](O[Si](CC)(CC)CC)[C@@H](CNC(=O)NC)O[C@H]1n1cnc2c(NC(=O)Nc3ccccc3)ncnc21` (stereo partly specified), the growth was 93.6% (inactive) in the test with SN12C renal; 40.1% (inactive) with UO-31 renal; 88.4% (inactive) with ACHN renal; 69% (inactive) with CAKI-1 renal; 38.6% (inactive) in the test on A498 renal; 38.5% (inactive) with CCRF-CEM leukemia. The growth in the test on MOLT-4 leukemia is -10.9% (active).

In the case of `CN1CCN(c2nc(-c3ccncc3)nc3sc4c(c23)CCCCCC4)CC1`, the growth in the test on SN12C renal is 67.8% (inactive); in the test on UO-31 renal, 33.7% (inactive); in the test on ACHN renal it was 68.3% (inactive); in the test on CAKI-1 renal, 46.7% (inactive); with A498 renal, 31.7% (inactive); in the test on CCRF-CEM leukemia, 79.5% (inactive). In addition, in the test on MOLT-4 leukemia, the growth was 50.9% (inactive).

Regarding `N#CC1=C(N)OC(c2cccc([N+](=O)[O-])c2)C1(C#N)C#N` (stereo unspecified), in the test on TK-10 renal, the growth is -66.6% [100 µM] (active) and -87.5% [100 µM] (active).

As to `CC(=O)c1cc2c(s1)C(=O)c1sccc1C2=O`, the growth with TK-10 renal was -14.4% [100 µM] (active) and -100% [100 µM] (active).

Regarding `O=C1C=C(Nc2ccc(S(=O)(=O)Nc3nccs3)cc2)c2ccccc2C1=O`, the growth in the test with TK-10 renal was 171% [100 µM] (inactive) and -86% [100 µM] (active).

`COc1ccccc1-n1c(SCc2cc(OC)c(OC)c(OC)c2)nc2ccc(Cl)cc2c1=O`: the growth with SN12C renal was 70.3% (inactive); in the test on UO-31 renal it was 42.6% (inactive); with CAKI-1 renal it was 42.6% (inactive); in the test on A498 renal, 5.01% (active); in the test on CCRF-CEM leukemia, 2.88% (active); in the test with MOLT-4 leukemia, 15.4% (inactive).

On to `CCOC(=O)C1=C(C)N2C(=NC3=C(CCCC/C3=C\c3cc(OC)c(OC)c(OC)c3)C2c2cc(OC)c(OC)c(OC)c2)S1` (stereo unspecified), for which the growth in the test with SN12C renal is 75.2% (inactive); with UO-31 renal, 54.3% (inactive); in the test on ACHN renal it was 69.6% (inactive); in the test on CAKI-1 renal, 65.6% (inactive); in the test on A498 renal it was 52% (inactive); in the test on CCRF-CEM leukemia, 70.9% (inactive). Also, in the test with MOLT-4 leukemia, the growth is 45.3% (inactive).

`CC(C)(C)[Si](C)(C)OC1[C@@H](CNC(=O)NC(=O)CCl)O[C@@H](n2cnc3c(N)ncnc32)[C@H]1O[Si](C)(C)C(C)(C)C` (stereo partly specified): the growth in the test with SN12C renal was -81.9% (active); in the test with UO-31 renal it was -96.8% (active); with ACHN renal, -95.8% (active); in the test with CAKI-1 renal, -64.8% (active); in the test with A498 renal, -12.9% (active); in the test with CCRF-CEM leukemia, -46.5% (active). Moreover, the growth in the test on MOLT-4 leukemia is -53.5% (active).

As for `N#Cc1cnn2c1n[n+]([O-])c1ccc(Cl)cc12`, the growth in the test on TK-10 renal is 98.1% [100 µM] (inactive) and -100% [100 µM] (active).

Consider `CC(C)C1OC23CCCCC2C(C#N)(C#N)C1(C#N)C(=N)O3` (stereo unspecified), for which, in the test on TK-10 renal, the growth is 39.7% [100 µM] (inactive).

As to `c1ccc(-c2nc(N3CCOCC3)c3c4c(sc3n2)CCCCCC4)nc1`, the growth was 65.2% (inactive) in the test with SN12C renal; 25.9% (inactive) in the test on UO-31 renal; 63.4% (inactive) with ACHN renal; 35.3% (inactive) in the test with CAKI-1 renal; -6.33% (active) in the test on A498 renal; 52.7% (inactive) in the test on MOLT-4 leukemia.

In the case of `N#Cc1c(SCc2ccccc2)nc(-c2ccccc2)[nH]c1=S`, the growth in the test on TK-10 renal is 9.89% [100 µM] (active) and 3.82% [100 µM] (active).

Turning to `CCOC(=O)C1=C(C)N2C(=NC3=C(CCCC/C3=C\c3ccccc3)C2c2ccccc2)S1` (stereo unspecified), the growth is 101% (inactive) in the test with SN12C renal; 91% (inactive) in the test with UO-31 renal; 102% (inactive) with ACHN renal; 90.2% (inactive) with CAKI-1 renal; 92.3% (inactive) in the test with A498 renal; 98.3% (inactive) with CCRF-CEM leukemia. The growth in the test with MOLT-4 leukemia is 96.4% (inactive).
